Screening results deposited in PubChem by National Center for Advancing Translational Sciences (NCATS).
This is a sample that favours compounds with a hit; in the whole collection about 7.1% have one here.
Lassa entry – Lassa virus entry inhibition | Lassa virus pseudotyped entry inhibition, cell-based qHTS | Potency, µM (titrated, usually from 49.2 µM), without a hit: at the top dose activity change, negative = inhibition, actives largely listed as inhibitors | actives 4.1% (n = 18,000)
MARV entry inh – inhibitors of Marburg virus binding or entry into cells. Marburg virus pseudotype entry/binding inhibition, cell-based. Potency, µM (titrated, usually from 49.2 µM), for inactives: at the top dose activity change, negative = inhibition, hits mostly inhibitors. actives 6.5% (n = 18,000). AID 720532
An asterisk follows results filed as active; ? = inconclusive; nt = no result given; ! = a repeat was not active; [ ] = another dose, or the depositor's remark. Calls follow the shape of the full dose curve; tested in HEK293 cells. % is scaled to controls: 0 for no effect and ±100 for the full control effect; potency is read from the fitted curve at half-maximal effect.

SMILES | Lassa entry | MARV entry inh
COC(=O)C1=C(C(=O)OC)[C@@H]2N(Cc3ccccc3)c3ccccc3[C@@]23CCC(=O)N(CC2CCCCC2)C3=N1 | 3.0%[8.59 µM] | 11.5%[8.59 µM]
N#Cc1ccc2c(c1)C[C@]1(c3ccsc3)Oc3c(c(=O)oc4ccc(F)cc34)[C@@H]2O1 | -2.7%[8.59 µM] | 1.5%[8.59 µM]
CC1(C)CN(Cc2ccccc2)C(=O)[C@@H]1CC(=O)Nc1ccccc1 | nt | 15.9%
COC(=O)c1ccc(CN2C(=O)[C@]3(OCCC=C[C@@H]3C)c3cc(OC)ccc32)cc1 | 8.1%[8.59 µM] | -22.7%[8.59 µM]
O=C1NC2CCCCN2C12CCN(CCCN1c3ccccc3CCc3ccc(Cl)cc31)CC2 (stereo not given) | 28.2µM* | 7.08µM*
C=CCOC(=O)C(C(C)=O)[C@@H](NC(=O)OC)c1ccco1 (stereo not given in full) | 16.4%[8.59 µM] | 18.8%[8.59 µM]
COc1ccc2c(c1)[C@@]1(OCCC=C[C@@H]1C)C(=O)N2Cc1ccc(Br)cc1 | -21.2%[8.59 µM] | 5.4%[8.59 µM]
CC(C)CC(NC(=O)CN)C(=O)NC(Cc1ccccc1)C(=O)O (stereo not given) | 1.2% | 12.9%
CCN(CC)CCOc1ccc(C(O)(Cc2ccc(Cl)cc2)c2ccc(C)cc2)cc1 (stereo not given) | 25.1µM* | 3.55µM*
CN(C)c1nc(NC2CCC(NC(=O)c3ccc(F)c(F)c3)CC2)nc2ccccc12 (stereo not given) | 15.8µM* | 2.82µM*
CC(C)[C@@H](OCc1ccccc1)[C@H](C)C=NO[C@H](C)c1cn([C@@H]2COC[C@@H]2O)nn1 | 7.1%[8.59 µM] | -6.3%[8.59 µM]
C=C[C@@]1(C)CCC=C2C(=O)CCC[C@H]21 | -27.4%[8.59 µM] | ?
CC(CCN1CCCCc2nc(C)c(C)cc21)=NO[C@@H](C)CN1CCCCc2nc(C)c(C)cc21 | nt | 5.6%[8.59 µM]
Nc1c2ccccc2nc2ccccc12 (tested in a mixture with another compound) | -7.3% | 7.08µM*
COC(=O)[C@@H]1CC[C@H](C)[C@@H](c2ccc(C)cc2)N1C(=O)c1ccc(C=NOC[C@@H](O)[C@H]2O[C@@H]3OC(C)(C)O[C@H]3[C@@H]2O)cc1 | nt | 27.8%[8.59 µM]
CCCCCCCCCCCCCCCC[N+](C)(C)C | ? | 8.91µM*!
FC(F)(F)c1ccc(-c2nc(-c3ccccc3)oc2NCc2ccccc2)cc1 | ? | -6.9%[8.59 µM]
C[C@H]1CC[C@H]2C(=O)O[C@H](CO)CN2[C@H]1c1ccc(Br)cc1 | nt | -20.5%[8.59 µM]
CSc1ccc2c(c1)N(CC[C@H]1CCCCN1C)c1ccccc1S2 | ? | 7.94µM*
Nc1nc(NCC2CCC(CNS(=O)(=O)c3cccc4ccccc34)CC2)nc2ccccc12 (stereo not given) | ? | 11.2µM*
C[CH2][Hg][S]c1ccccc1C(=O)O | 1.12µM* | ?
C=CCN=C1N[C@@H](c2ccccc2)[C@H](C(=O)OC)[C@@H](C)N1CC | 4.7%[8.59 µM] | -24.9%[8.59 µM]
CCCC=CC1C(=O)[C@@H]2O[C@H]2C2(OCC(CC)(CC)CO2)C1CO (stereo not given in full) | 0.0%[8.59 µM] | -11.4%[8.59 µM]
CN(CCc1ccc(Cl)c(Cl)c1)CC(O)COc1ccc(NS(C)(=O)=O)cc1 (stereo not given) | 3.1% | ?
COc1c(O)c2c(=O)cc(OC)c3c4c(OC)cc(=O)c5c(O)c(OC)c(C[C@@H](C)OC(=O)c6ccccc6)c(c(c1C[C@@H](C)OC(=O)Oc1ccc(O)cc1)c23)c54 | 31.6µM* | ?
SMILES | Lassa entry | MARV entry inh
COC(=O)C1=C(C(=O)OC)[C@@H]2N(C)c3ccccc3[C@@]23C[C@@H](CO)N(C(=O)NC2CCCC2)C3=N1 | 2.4%[8.59 µM] | ?
CC(C)c1ccc(-c2cc(-c3cn[nH]c3-c3ccccn3)ccn2)cc1 | 16.4% | -2.6%
CC1=C[C@@H](COCc2ccccc2)O[C@@]2(C1)C(=O)Nc1cccc(Br)c12 | -12.1%[8.59 µM] | 8.6%[8.59 µM]
COc1ccc2cc1Oc1ccc(cc1)CC1c3cc(c(OC)cc3CCN1C)Oc1c(OC)c(OC)c(OC)c3c1C(C2)N(C)CC3 (stereo not given) | ? | 10µM*
C#CCN1C(=O)CC[C@@]23C1=NC(C(=O)OC)=C(C(=O)OC)[C@@H]2N(C)c1ccccc13 | 0.7%[8.59 µM] | -9.5%[8.59 µM]
CN(C)c1ccc(-c2nccc(NCc3ccccc3)n2)cc1 | -18.0% | ?
COC(=O)C1=C(C)N(Cc2ccccc2)C(=S)NC1CCc1ccccc1 (stereo not given) | -3.0%[8.59 µM] | 38.5%[8.59 µM]
COc1cc(CN2CCOc3ccc(CN4CCC(O)(c5cccnc5)CC4)cc3C2)cc(OC)c1 | -18.3% | 11.2µM*
COc1ccc(NC(=O)c2cc(OCCCN(C)C)nn2Cc2ccccc2)cc1 | ? | 8.91µM*
CCC(C(=O)O)c1ccccc1 (stereo not given) | -0.9% | -14.3%
